Experimental data as given in PubChem BioAssay (NCATS).
Calls of active or inactive are those of the source. The call rests on the fitted dose curve; in most records, active means well fitted curve in the direction sought with a large enough effect; inconclusive means small, poorly fitted or top-dose-only effect, or another doubt; inactive means no such curve, though single readings can be large; an effect the other way counts as inactive or inconclusive.

Target: Cytochrome P450 3A4 (Homo sapiens) (UniProt P08684)
Sequence (P08684 whole entry, looked up): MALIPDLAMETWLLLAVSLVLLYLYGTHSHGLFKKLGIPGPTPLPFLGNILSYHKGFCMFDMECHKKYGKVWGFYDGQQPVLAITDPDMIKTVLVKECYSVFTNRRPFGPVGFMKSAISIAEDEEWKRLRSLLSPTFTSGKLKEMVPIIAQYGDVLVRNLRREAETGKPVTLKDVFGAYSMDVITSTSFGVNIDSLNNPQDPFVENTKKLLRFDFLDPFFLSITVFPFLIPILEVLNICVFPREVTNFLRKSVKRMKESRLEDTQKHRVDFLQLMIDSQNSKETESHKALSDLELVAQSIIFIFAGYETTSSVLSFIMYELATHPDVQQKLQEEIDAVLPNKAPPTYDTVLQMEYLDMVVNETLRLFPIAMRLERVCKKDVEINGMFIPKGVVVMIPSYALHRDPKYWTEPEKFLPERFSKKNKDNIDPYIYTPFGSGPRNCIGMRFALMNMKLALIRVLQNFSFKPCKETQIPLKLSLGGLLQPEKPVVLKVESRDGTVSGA
Test: qHTS Assay for Activators of Cytochrome P450 3A4 (AID 885); further: nearly all actives have a fitted effect of over 65% in size
Settings: recombinant CYP3A4, Luciferin-PPXE luminescence, 60 min; series mostly up to 57.1 µM
Method in brief: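 Quantitative HTS format: compounds preincubated with 20nM human CYP3A4 and Luciferin-PPXE substrate at KM, reaction started by NADPH regeneration, stopped after 60 min, luciferase luminescence read 20 min later.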

| Structure (SMILES) | outcome |
| --- | --- |
| COc1cc(N)c(Cl)cc1C(=O)NC1CCN(Cc2ccccc2)CC1 | inactive |
| O=C(CCCN1CC=C(n2c(=O)[nH]c3ccccc32)CC1)c1ccc(F)cc1 | inactive |
| CN1CCC[C@@H]1CCO[C@](C)(c1ccccc1)c1ccc(Cl)cc1 | inactive |
| NS(=O)(=O)Cc1noc2ccccc12 | inactive |
| CN(C)CCC[C@@]1(c2ccc(F)cc2)OCc2cc(C#N)ccc21 | inactive |

Tested on: not listed separately
Test: Confirmation and Secondary Assay for Modulators of Hemoglobin Beta Chain Splicing at IVS2 654 locus (AID 910);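 further: per-well total GFP intensity by laser scanning cytometry after 2-day treatment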
Settings: HeLa EGFP-654 splicing reporter, GFP fluorescence, 48 h; series mostly up to 46.1 µM
Method in brief: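 HeLa cells stably carrying EGFP interrupted by mutant beta-globin IVS2-654 intron (CMV-driven) were treated with compound for 2 days at 37C; corrected splicing was scored as total peak GFP intensity per well (488 nm excitation, 500-520 nm emission).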

| Structure (SMILES) | outcome |
| --- | --- |
| COc1cc(N)c(Cl)cc1C(=O)NC1CCN(Cc2ccccc2)CC1 | inactive |
| O=C(CCCN1CC=C(n2c(=O)[nH]c3ccccc32)CC1)c1ccc(F)cc1 | inactive |
| COc1ccc(C(=O)c2ccccc2)c(O)c1 | inactive |
| Oc1ccc(Cl)cc1Cc1cc(Cl)ccc1O | inactive |
| O=C1C(O)=C(O)C(=O)C(O)=C1O | inactive |
| Oc1c(Cl)cc(Cl)c(Cl)c1Cc1c(O)c(Cl)cc(Cl)c1Cl | inactive |
| CCOc1ccc(NC(C)=O)cc1 | inactive |
| CN(C)CCOC(=O)C(c1ccccc1)C1(O)CCCC1 (stereo not given) | inactive |
| NC(=O)c1ccccc1O | inactive |
| COc1ccc(C(Cl)=C(c2ccc(OC)cc2)c2ccc(OC)cc2)cc1 | inactive |
| CC(=O)NO | inactive |
| CCOC(=O)[C@H](CCc1ccccc1)N[C@@H](C)C(=O)N1[C@H](C(=O)O)C[C@H]2CCCC[C@@H]21 | inactive |
| CN(C)CCOC(c1ccc(Cl)cc1)c1ccccn1 (stereo not given) | inactive |
| O=C1C(=O)c2ccccc2C(O)=C1C1CCC(c2ccc(Cl)cc2)CC1 (stereo not given) | inactive |
| O=C(O)CCNC(=O)c1ccccc1 | inactive |
| CN(C)CCC[C@@]1(c2ccc(F)cc2)OCc2cc(C#N)ccc21 | inactive |
| O=C(O)c1ccc(S(=O)(=O)N(Cl)Cl)cc1 | inactive |
| COc1cc(C(=O)NCc2ccc(OCCN(C)C)cc2)cc(OC)c1OC | inactive |
| CCCN(CCC)S(=O)(=O)c1ccc(C(=O)O)cc1 | inactive |
| CCCCC(CC)CN1CN(CC(CC)CCCC)CC(C)(N)C1 (stereo not given) | inactive |
